GDH-TPI counter-1 = GDH-TPI coupled enzyme inhibition counter-screen; actives 1.2% (n = 360,000); inhibition, % at 4.8 µM; AID 588335; GDH-TPI coupled enzyme counterscreen, NADH absorbance; in the data active = inhibition above about 30%;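 also: 0% = DMSO wells and 100% = wells lacking the enzyme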
Rv3671c inh = Rv3671c (M. tuberculosis) protease inhibition | inhibition, % at 5.96 µM | actives 0.048% (n = 320,000); in the data active = inhibition above about 38%;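 also: extracellular domain of Rv3671c used as enzyme; 0% = enzyme with DMSO and 100% = no enzyme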
RecA splice inh = inhibitors of M. tuberculosis RecA intein splicing; actives 0.75% (n = 290,000); P9WHJ3; cell-free RecA intein splicing, fluorescence; inhibition, % (no concentration beside the values); in the data active = inhibition above about 30%;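 also: 0% = vehicle wells and 100% = reference inhibitor control wells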
Target sequence (P9WHJ3 whole entry, looked up, canonical isoform): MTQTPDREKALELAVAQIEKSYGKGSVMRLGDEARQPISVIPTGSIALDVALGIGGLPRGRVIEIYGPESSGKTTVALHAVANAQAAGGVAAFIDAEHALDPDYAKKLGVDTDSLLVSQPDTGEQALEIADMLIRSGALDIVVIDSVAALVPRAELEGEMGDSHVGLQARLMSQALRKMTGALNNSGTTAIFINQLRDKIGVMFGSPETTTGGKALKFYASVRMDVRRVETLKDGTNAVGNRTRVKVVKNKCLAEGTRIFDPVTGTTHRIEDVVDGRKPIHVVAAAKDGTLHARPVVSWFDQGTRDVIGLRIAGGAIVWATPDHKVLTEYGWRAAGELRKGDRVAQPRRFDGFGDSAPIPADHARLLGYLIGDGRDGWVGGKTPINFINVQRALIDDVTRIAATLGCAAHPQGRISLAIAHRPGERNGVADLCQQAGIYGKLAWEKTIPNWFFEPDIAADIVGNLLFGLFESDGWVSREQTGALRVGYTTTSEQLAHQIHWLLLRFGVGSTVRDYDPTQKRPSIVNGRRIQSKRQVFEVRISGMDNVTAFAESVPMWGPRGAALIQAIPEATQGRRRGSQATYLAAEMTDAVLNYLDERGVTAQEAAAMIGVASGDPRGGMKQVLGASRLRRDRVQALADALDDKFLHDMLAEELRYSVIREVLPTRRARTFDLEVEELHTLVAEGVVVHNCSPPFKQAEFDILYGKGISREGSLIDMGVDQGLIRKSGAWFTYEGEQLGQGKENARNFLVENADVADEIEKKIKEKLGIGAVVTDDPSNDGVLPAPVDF
UGM FP inh = Mtb UDP-galactopyranose mutase inhibition | P9WIQ1 | purified UGM, fluorescence polarization probe displacement | inhibition, % at 10 µM | actives 0.06% (n = 320,000) | AID 504406; in the data active = inhibition above about 10%, passing the limit was not always enough
Mtb bLac sens = beta-lactam sensitization of Mtb H37Rv | inhibition, % at 25 µM | actives 0.27% (n = 330,000) | M. tuberculosis H37Rv growth with meropenem, percent inhibition;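 also: growth measured after seven days incubation then overnight dye step; 0% = bacteria only wells and 100% = bacteria with antibiotic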
Mtb FBA inh = Mtb fructose-bisphosphate aldolase inhibition. actives 2.3% (n = 360,000). inhibition, % at 1 µM. AID 588726. purified M. tuberculosis FBA, fluorescence read-out. P9WQA3; in the data active = inhibition above about 27%;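 also: 0% = vehicle and 100% = reference inhibitor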
Mtb FBA inh conf = Mtb FBA inhibition, confirmed; inhibition, % at 1 µM; shares compounds with Mtb FBA inh; actives 78% (n = 5,600); purified M. tuberculosis FBA, fluorescence read-out; in the data active = inhibition above about 27%;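 also: 0% = vehicle wells and 100% = reference inhibitor wells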
GDH-TPI counter-2 = GDH-TPI inhibition counter-screen for FBA inhibitors; shares compounds with Mtb FBA inh; GDH-TPI coupled enzyme counterscreen, fluorescence; inhibition, % at 1 µM; actives 81% (n = 5,600); AID 652141; in the data active = inhibition above about 10%
GDH-TPI DR = inhibits GDH-TPI coupling enzymes in dose response | shares compounds with Mtb FBA inh | GDH-TPI coupled enzyme assay, fluorescence, artifact counterscreen | IC50, µM | actives 79% (n = 170)
Starred values were filed as active, the others as inactive; . = no result shown; + = active, no number. An excerpt weighted towards active compounds, which were near 4% of everything screened. Unless noted, no rule for the calls is given here.

SMILES	GDH-TPI counter-1	Rv3671c inh	RecA splice inh	UGM FP inh	Mtb bLac sens	Mtb FBA inh	Mtb FBA inh conf	GDH-TPI counter-2	others
Cc1[nH]n2c(=O)cc(C(C)(C)C)nc2c1-c1ccccc1	15.1	9.8	1.8	3.1	97.7	50.5*	3.0	-1.2
COc1cccc(NC(=O)c2cc(-c3ccco3)nc3ccccc23)c1	5.6	-30.0	4.9	5.9	4.9	4.8	.	.
Cc1ccc(CN2CCC(n3nccc3NC(=O)CCOc3ccccc3)CC2)cc1C	-7.6	1.2	0.8	1.9	4.3	1.8	.	.
Cc1oc2cc(O)ccc2c(=O)c1Oc1ccccc1	22.0	4.0	-2.4	0.2	-4.2	100.8*	82.7*	58.6*
Cc1ccc(C(=O)NCC(=O)NC2CCC(C)CC2)s1 (configuration not stated)	7.7	-1.9	.	-0.6	-6.6	-0.9	.	.
CCN(CC)c1ccc(-c2n[nH]c(=S)n2-c2ccccc2)cc1	7.5	0.9	1.5	1.8	0.0	37.0*	86.1*	68.2*
CNC(=O)c1cc2c(-c3ccccc3)nn(C)c2s1	6.7	-16.3	0.5	3.1	0.3	72.8*	102.3*	79.7*
COc1ccc(CNc2nc3nc(C)cc(C)n3n2)cc1	4.3	-1.3	-1.8	-8.8	-7.6	8.3	.	.
O=c1[nH]c2cc3c(cc2cc1CN(Cc1cccnc1)C(=S)NCc1ccco1)OCO3	0.3	0.3	-3.5	0.8	-7.4	9.6	.	.
CCCc1cc(NC(=O)COC(=O)c2nccnc2N)n(-c2ccccc2)n1	16.4	7.0	.	-1.7	.	84.7*	51.0*	44.6*
Cc1nn2c3ccccc3n(CCN3CCCCC3)c2nc1=O	6.8	5.2	0.6	-0.3	-1.4	32.2*	154.2*	102.2*
COCCN(CCOC)c1cc(C)c(C#N)c2nc3ccccc3n12	6.8	-5.2	-201.3	-0.9	-6.5	38.6*	43.2*	41.0*
CC(C)NC(=O)c1cc(-c2cccs2)nc2ccccc12	1.3	-2.8	-2.8	-0.8	-3.5	71.4*	144.7*	113.1*
O=C(COc1ccc2c3c(c(=O)oc2c1)CCCC3)NCCCn1ccnc1	5.9	-2.9	-1.6	0.3	5.5	28.9*	+	194.0*
COc1ccc(CN(CC(O)COCc2ccccc2)S(=O)(=O)c2ccccc2Br)cc1 (configuration not stated)	15.6	.	.	.	.	7.3	.	.
Cc1cccc(N2CN=c3s/c(=C\c4ccncc4)c(=O)n3C2)c1	7.3	.	3.1	.	.	1.5	.	.
Cc1ccc2cc(C#N)c(NCc3ccccc3)nc2c1	2.4	-4.6	-4.9	2.0	-2.2	32.3*	52.9*	44.3*
COc1cc(C)ccc1OCc1cc(C(=O)N2CCC(c3ccc(F)cc3)C2)no1 (configuration not stated)	-13.8	-2.2	-1.4	-6.6	3.7	4.2	.	.
CSc1nnc(C2CCN(CC(=O)Nc3ccccc3N3CCOCC3)CC2)n1C(C)C	5.2	4.4	6.7	0.2	-2.9	1.6	.	.
Cc1ccc2nc(-c3cc(N)cc(N)c3)oc2c1	8.0	16.9	-3.7	-1.2	94.3	4.1	.	.
Nc1nc(N2CCN(C(=O)c3ccco3)CC2)nc2ccc(Br)cc12	3.8	-8.5	2.9	1.0	32.9	11.3	.	.
COc1ccc(/C=C(\NC(=O)c2ccco2)C(=O)NCCc2nc3ccccc3[nH]2)cc1	5.9	-5.2	1.0	4.9	-4.8	0.4	.	.
COc1ccc(C)cc1NC(=O)Nc1ccc(C(=O)N2CCCC2)cc1	-1.7	-9.6	0.1	-2.4	-1.5	0.6	.	.
CCCOc1ccc(-c2nc(C#N)c(N3CCN(CC)CC3)o2)cc1	4.1	2.0	3.7	4.2	73.7	44.5*	+	+
CCOC(=O)Nc1ccc2c3c(cccc13)-c1ccccc1-2	13.4	.	.	.	.	57.2*	69.5*	61.1*
SMILES	GDH-TPI counter-1	Rv3671c inh	RecA splice inh	UGM FP inh	Mtb bLac sens	Mtb FBA inh	Mtb FBA inh conf	GDH-TPI counter-2	others
COCc1nnc(NC(=O)c2ccccc2Oc2ccccc2)s1	7.6	5.7	2.2	-0.6	-1.6	73.0*	158.4*	119.2*
Nc1ccccc1S(=O)(=O)c1ccccc1N	4.0	3.2	-0.5	-0.1	1.5	-4.9	.	.
Cc1cc(OCC(=O)NCCCN2CCCC2=O)c2c(C)c(C)c(=O)oc2c1	0.4	1.6	5.9	2.1	-3.9	80.0*	+	+
Cc1cc(C)nc(NC(=O)Cc2cccs2)n1	14.9	-9.5	.	0.3	-6.6	31.6*	112.8*	86.9*
N#CC1(C#N)C(c2ccccc2)OC23CCCCC2C1(C#N)C(=N)O3 (configuration not stated)	0.0	-0.1	-311.4	4.7	5.7	75.2*	58.0*	64.0*
O=C(CCN1C(=O)c2cccc3cccc(c23)C1=O)NCC1CCCO1 (configuration not stated)	25.4	17.2	-3.8	-3.3	-8.0	33.6*	156.0*	96.5*
O=C(O)c1ccc2nc(-c3ccccc3)c(-c3ccccc3)nc2c1	12.5	0.5	-0.8	-0.8	-3.8	29.6*	59.4*	34.2*
CC[C@@H](C)[C@H](NC(=O)Cc1c(C)c2cc3c(C)c(C)oc3c(C)c2oc1=O)C(=O)O	6.3	-11.0	1.1	-2.0	5.0	1.2	.	.
CC1(C(=O)NS(=O)(=O)C2CC2)CCCN(C(=O)c2c(F)cccc2F)C1 (configuration not stated)	3.6	.	.	.	.	2.6	.	.
CN(C)/C=C/C(=O)c1ccc([N+](=O)[O-])c(CS(=O)(=O)c2ccccc2)c1	14.7	-5.9	-1.2	3.4	5.0	-0.8	.	.
CCC(=O)Nc1cccc(-c2nc3ccccc3c(=O)o2)c1	8.6	-2.3	-1.4	-0.5	35.6	4.5	.	.
Cc1nc2ccc(NC(=O)N3CCOCC3)cc2s1	-4.9	1.8	-4.5	5.8	15.3	0.0	.	.
Cc1ccc(CN2CCSc3ccc(C(=O)NCC4CCCO4)cc32)cc1 (configuration not stated)	9.6	8.2	-3.8	-0.7	2.8	58.2*	46.6*	23.4*
